Measurements published in PubChem BioAssay (Tox21).
Records with an inconclusive call do not appear. A call without a number means that no potency is given here. Activity calls are given as the source filed them. The call rests on the fitted dose curve; in most records, active means well fitted cell-killing curve with a large enough effect in the repeat runs; inconclusive means weak or mixed curves, or effect the other way; inactive means flat fitted curve, though single readings scatter.

How the values were obtained:
[1] = cAMP Responsive Elements (CRE) small molecule antagonists, cell-based qHTS assay: qHTS cell viability counter screen (AID 2060913); conditions: CRE-bla HEK293T viability, CellTiter-Glo luminescence, 5 h; series mostly up to 92.4 µM; further: nearly all actives have a fitted effect of over 40% in size
Summary of the method: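 Cytotoxicity read in the same wells as the CRE-bla HEK293T antagonist assay: after 3 h compound with 0.25 uM NKH477 final and 2 h beta-lactamase substrate, CellTiter-Glo luminescence measured.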

[2] = cAMP Responsive Elements (CRE) small molecule agonists, cell-based qHTS assay: qHTS cell viability counter screen (AID 2060914); conditions: CRE-bla HEK293T viability, CellTiter-Glo luminescence, 5 h; series mostly up to 92.4 µM;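 further: viability read after 3 h of compound exposure; nearly all actives have a fitted effect of over 50% in size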
Summary of the method: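 CRE-bla HEK 293T cells, plated 18 h at 37 °C, were exposed to compounds for 3 h at 37 °C/5% CO2. Viability was then measured in the same wells by CellTiter-Glo luminescence after 30 min at room temperature.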

SMILES | Potency [1] | Potency [2]
CN1CCN(CCCN2c3ccccc3Sc3ccc(Cl)cc32)CC1 | inactive | inactive
CC(C(O)c1ccc(O)cc1)N1CCC(Cc2ccccc2)CC1 (configuration not stated) | inactive | inactive
CC(C)(C)C(O)/C=C/c1ccc2c(c1)OCO2 (configuration not stated) | inactive | inactive
Cc1cccc(N)n1 | inactive | inactive
COc1ccc(Cc2cnc(N)nc2N)cc1OC | inactive | inactive
C=CC(=O)OCC[N+](C)(C)C | inactive | inactive
CS(=O)(=O)Nc1ccc([N+](=O)[O-])cc1Oc1ccccc1 | inactive | inactive
CC(=O)O[C@@H]1CC2CCC1(C)C2(C)C (some centres not stated) | inactive | inactive
Nc1c(Cl)cc(Cl)cc1[N+](=O)[O-] | inactive | inactive
Cc1cc(CC(=O)O)n(C)c1C(=O)c1ccc(Cl)cc1 | inactive | inactive
CN1C(CSCC(F)(F)F)Nc2cc(Cl)c(S(N)(=O)=O)cc2S1(=O)=O (configuration not stated) | inactive | inactive
OCC1(CO)COCOC1 | inactive | inactive
C[C@]12CC[C@@H]3c4ccc(O)cc4C[C@@H](CCCCCCCCCS(=O)CCCC(F)(F)C(F)(F)F)[C@H]3[C@@H]1CC[C@@H]2O (some centres not stated) | inactive | inactive
Cc1ccc(S(=O)(=O)Oc2ccc(N=Nc3ccc(-c4ccc(N=Nc5c(O)ccc6cc(S(=O)(=O)O)cc(S(=O)(=O)O)c56)c(C)c4)cc3C)cc2)cc1 | inactive | inactive
Nc1ccc2cc(S(=O)(=O)O)cc(O)c2c1N=Nc1ccccc1C(F)(F)F | inactive | inactive
CCOC(=O)COC(=O)c1ccccc1C(=O)OCC | inactive | inactive
